Assay outcomes (PubChem)
RMI-FANCM inh = blocks RMI1/RMI2 complex binding to FANCM MM2 peptide; Fluorescence polarization, RMI core complex with F-MM2 peptide; stronger effect = lower value; FP signal (polarization) at 33 µM; actives 0.58% (n = 70,000); AID 1159607; in the data active = FP signal below about 40
* marks the source's active call; other numbers are inactive results. The full list was thinned out, with hits kept by preference.

SMILES	RMI-FANCM inh
CC1(C)C2CCC1[C@@H]1NS(=O)(=O)C[C@H]21 (stereo not given in full)	40
CCC(=O)Oc1cccc(N2C(=O)C3CCCCC3C2=O)c1 (stereo not given)	53
CCCN1CCCc2cc(CCNC(=O)c3c(F)cccc3F)ccc21	59
N#Cc1ccc(Cl)nn1	65
COCCN1CCCc2ccc(NS(=O)(=O)c3cc(Cl)ccc3C)cc21	64
CCOc1ccc(C(=O)Nc2sc3c(c2-c2nc4ccccc4s2)CCN(C(C)C)C3)cc1	-31*
O=C(NCCn1nc(-c2ccco2)ccc1=O)Nc1ccc(F)cc1	69
Cc1ccc2cc(CCNC(=O)C(=O)c3cn(CC(=O)N4CCCC4)c4ccccc34)c(=O)[nH]c2c1C	58
O=c1c2scc(-c3ccccc3)c2ncn1Cc1ccccc1F	65
CCOC(=O)c1cc(C#N)c2ccccn2c1=O	33*
CCOC(=O)COc1ccc(-c2cc(-c3ccccc3)c3cc(Cl)ccc3n2)cc1	64
O=[N+]([O-])c1ccccc1O[C@@H]1O[C@H](CO)[C@H](O)[C@H](O)[C@H]1O	60
COC(=O)CSc1ccc(NC(=O)C2CC2)nn1	67
COc1cccc(CNC(=O)Cn2c(=O)n(Cc3ccccc3Cl)c(=O)c3nccnc32)c1OC	66
Clc1ccc2c(Nc3ccc4c(c3)OCO4)ccnc2c1	58
COC(=O)c1sc(SC)c(C#N)c1-c1ccco1	57
O=C(CSc1nnc(NC(=O)c2cc(Cl)ccc2Cl)s1)Nc1nccs1	34
COc1ccc(Cc2nc3ccccc3[nH]2)cc1	62
O=C(Nc1ccncc1)C1CCN(c2ccc(-c3ccc(F)cc3)nn2)CC1	61
COc1cc(C)c(C)cc1S(=O)(=O)NCC(c1ccc(N(C)C)cc1)N1CCc2ccccc21 (stereo not given)	19*
CCCc1[nH]nc2c1C(c1ccc(OC(=O)c3ccccc3)c(OC)c1)C(C#N)=C(N)O2 (stereo not given)	73
O=C(CCCN1C(=O)/C(=C2\SC(=S)N(CCCC(=O)Nc3cccc(C(=O)O)c3)C2=O)SC1=S)Nc1cccc(C(=O)O)c1	54
COc1ccc(C(=O)CSc2cc(C)c(C#N)c3nc4ccccc4n23)cc1OC	30*
CCOC(=O)c1cc(C#N)c(Sc2ccccc2)nc1C(F)(F)F	53
Nc1c(S(=O)(=O)c2cccs2)c2nc3ccccc3nc2n1Cc1ccco1	12*
SMILES	RMI-FANCM inh
Cc1ccc(NC(=O)CSc2ncc(S(=O)(=O)c3cccs3)c(N)n2)c(Br)c1	84
CCOC(=O)C1=C(C)N2CCCN=C2S1	64
COC(=O)c1ccc(CSc2nncc(=O)n2N)o1	57
c1csc(-c2ccnc(SCc3ccc4nonc4c3)n2)c1	68
CCOC(=O)N1CCN(C(c2ccccn2)c2c(-c3ccccc3)n(O)c3ccccc23)CC1 (stereo not given)	26*
CC(/C=C1\SC(=S)N(CC(=O)Nc2ccc(C(=O)O)c(O)c2)C1=O)=C\c1ccccc1	19*
CC1CCN(C(=O)Cc2csc3nc(-c4ccccc4)cn23)CC1	64
CCOc1cn(C)c(C(=O)Nc2cc(C)cc(C)c2)cc1=O	60
O=C(/C=C/c1ccco1)c1c(-c2ccccc2)c2cc(Br)ccc2[nH]c1=O	54
CN1C(=O)c2cccc(NC(=O)c3cccc(Cl)c3)c2C1=O	73
C#CCn1c(=NC(=O)CSCC(=O)N2CCOCC2)sc2cc(Cl)ccc21	64
CCOC(=O)c1c(NC(=O)c2ccc(Br)s2)sc(C)c1C	79
CCOC(=O)c1ccc(NC(=O)CCc2c(C)[nH]c(=O)[nH]c2=O)cc1	64
CSc1c2c(c(C#N)c3nc4ccccc4n13)CCCC2	73
O=C(NCC1CCN(Cc2cccs2)CC1)c1cccc2ccccc12	76
O=C(Nc1ccc2c3c(cccc13)CC2)C1=COCCO1	63
COC(OC)c1ccc2c(N)c(C(=O)Nc3ccc(C(F)(F)F)cc3)sc2n1	39*
CC(=O)OCC(=O)[C@@]1(O)CC[C@H]2[C@@H]3CCC4=CC(=O)CC[C@]4(C)[C@H]3C(=O)C[C@@]21C	58
N/C(=N/OC(=O)c1sccc1Cl)c1ccc(Cl)cc1	53
Oc1c(Cl)cc(Cl)cc1C=Nc1cccc2cccnc12	27*
O=C(Cc1ccccc1)NCCOc1ccc2nnc(-c3ccccc3)n2n1	69
Cn1nccc1C(=O)Nc1nc(-c2ccc(Cl)cc2)cs1	63
COCCN1CCCc2ccc(NS(=O)(=O)c3ccc(OC)cc3)cc21	58
CC1(C)CC2C1CCC1(C)OC1CCC2(C)O (stereo not given)	67
C[C@]12CCC3c4ccc(OC(=O)CCC(=O)O)cc4CCC3C1CCC2=O (stereo not given in full)	53
CN(/C=C1\Oc2cc(O)ccc2C1=O)Cc1ccccc1	14*
